This note sets out measurements from PubChem BioAssay (EPA / NIEHS).

Several values for one entry are separate records, joined by “and”; a condition that tells them apart may be missing. Equal values may be shown once. Activity calls are given as the source filed them. How the source made its calls: active means hit-call score of the fitted dose curve at least 0.9, where 1 is the maximum; inactive means score below 0.9.

Sequence of E-selectin (Homo sapiens) (P16581 whole entry, looked up): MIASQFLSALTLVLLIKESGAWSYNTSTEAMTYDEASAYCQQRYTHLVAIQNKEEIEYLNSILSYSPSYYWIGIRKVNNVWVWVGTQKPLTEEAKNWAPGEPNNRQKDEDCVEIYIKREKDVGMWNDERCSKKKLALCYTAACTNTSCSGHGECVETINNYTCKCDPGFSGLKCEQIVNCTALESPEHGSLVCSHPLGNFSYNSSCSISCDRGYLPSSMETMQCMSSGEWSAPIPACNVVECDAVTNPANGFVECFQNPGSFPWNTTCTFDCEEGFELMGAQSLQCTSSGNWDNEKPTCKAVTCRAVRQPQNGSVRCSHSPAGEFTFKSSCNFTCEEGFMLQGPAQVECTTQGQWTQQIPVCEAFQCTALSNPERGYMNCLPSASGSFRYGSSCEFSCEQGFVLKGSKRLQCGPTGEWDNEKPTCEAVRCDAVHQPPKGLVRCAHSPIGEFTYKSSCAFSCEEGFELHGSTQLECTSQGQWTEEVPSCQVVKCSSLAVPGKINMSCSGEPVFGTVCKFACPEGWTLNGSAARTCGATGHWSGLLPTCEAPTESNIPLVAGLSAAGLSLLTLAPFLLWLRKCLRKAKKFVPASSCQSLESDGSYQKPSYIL

Read-out in the first assay: urokinase plasminogen activator (uPA), PLAU (gene 5328)
As to the kind of experiment: BSK_KF3CT_uPA: BioMAP Diversity Plus: KF3CT Assay for urokinase plasminogen activator (uPA) Biomarker Activity (AID 2283075). Conditions: primary human keratinocytes with fibroblasts; actives raise or lower the signal. The gist of the method: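 Primary human keratinocyte/foreskin fibroblast co-culture exposed to chemical; uPA measured by ELISA at 24 h. Bidirectional fit versus DMSO, with parallel SRB total-protein staining for cytotoxicity.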
For `O=C(O)CCC(F)(C(F)(F)F)C(F)(F)F`, the result was inactive.

With `CC(C)CCCCCCOC(=O)c1ccccc1C(=O)OCCCCCCC(C)C`, the result was inactive.

Turning to `Oc1c(I)cc(I)cc1I`, the AC50 is 31.2 µM (active).

Turning to `O=C(O)C(F)(F)C(F)(F)C(F)(F)C(F)(F)C(F)(F)C(F)(F)C(F)(F)C(F)(F)C(F)(F)C(F)(F)F`, the AC50 was 9.7 µM (active) and 5.47 µM (active) and 5.16 µM (active).

As for `CCC(=O)C(CC(C)N(C)C)(c1ccccc1)c1ccccc1` (stereo not given), the outcome was inactive.

For `CCCCCCCCc1ccc(O)cc1`, the AC50 was 31.6 µM (active).

Consider `NC(=O)O`, for which the result was inactive.

`Nc1ccc(-c2ccc(N)c(Cl)c2)cc1Cl`: the result was inactive.

As for `CC1(C)Cc2cccc(O)c2O1`, the result was inactive.

With `C=C(C)C(=O)[O][Sn]([CH2]CCC)([CH2]CCC)[CH2]CCC`, the AC50 was 0.148 µM (active).

On to `CCCCCCCCC(=O)NCc1ccc(O)c(OC)c1`, for which the outcome was inactive.

Take `COC(=O)c1sccc1S(=O)(=O)NC(=O)Nc1nc(C)nc(OC)n1`: the result was inactive.

Consider `O=c1[nH]c(=O)[nH]c(=O)[nH]1`, for which the outcome was inactive.

For the compound `CCOP(=S)(OCC)SCSP(=S)(OCC)OCC`, the result was inactive.

For the compound `O=Cc1cccc(Oc2ccccc2)c1`, the outcome was inactive.

As for `COc1cc(-c2ccc(N)c(OC)c2)ccc1N`, the result was inactive.

In the case of `COP(=S)(OC)Oc1ccc(S(=O)(=O)N(C)C)cc1`, the outcome was inactive.

For `C(=NC1CCCCC1)=NC1CCCCC1`, the AC50 is 28.8 µM (active).

Take `O=[N+]([O-])c1ccc(O)c([N+](=O)[O-])c1`: the result was inactive.

Turning to `CCC(C)(C)c1ccc(O)c(C(C)(C)CC)c1`, the half-maximal activity concentration (AC50) is 7.77 µM (active).

`O=C(O)C(Cl)(Cl)Cl`: the outcome was inactive.

As to `Oc1cccc2cccnc12`, the AC50 is 2.74 µM (active).

On to `Cn1sc(Cl)cc1=O`, for which the result was inactive.

As to `ClCC(Cl)CCl`, the result was inactive.

In the case of `OCc1ccco1`, the result was inactive.

`O=C(OC1CCCCC1)c1ccccc1C(=O)OC1CCCCC1`: the outcome was inactive.

`O=S(=O)(c1ccc(Cl)cc1)c1ccc(Cl)cc1`: the outcome was inactive.

As to `COC[C@H](C)N(C(=O)CCl)c1c(C)csc1C`, the result was inactive.

On to `CN(C)N=O`, for which the outcome was inactive.

For the compound `O=C1C2(Cl)C3(Cl)C4(Cl)C(Cl)(Cl)C5(Cl)C3(Cl)C1(Cl)C5(Cl)C24Cl` (stereo not given), the half-maximal activity concentration (AC50) is 11.1 µM (active).

On to `COP(=S)(OC)Oc1ccc(Sc2ccc(OP(=S)(OC)OC)cc2)cc1`, for which the result was inactive.

`CC(=O)C(Cl)C(=O)N(C)C` (stereo not given): the outcome was inactive.

Consider `CCN1CCC2(CC1)COc1cc3c(cc12)N(C(=O)c1ccc(-c2ccc(-c4nnc(C)o4)cc2C)cc1)CC3`, for which the AC50 is 29.9 µM (active).

Read-out in another assay: CD40, CD40 (gene 958)
As to the kind of experiment: BSK_LPS_CD40: BioMAP Diversity Plus: LPS Assay for CD40 Biomarker Activity (AID 2283076). Conditions: primary human HUVEC with PBMC; actives raise or lower the signal. The method, boiled down:
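HUVEC plus PBMC co-culture stimulated with LPS; CD40 quantified by ELISA 24 h after compound dosing. Fitting was bidirectional relative to DMSO. SRB staining of parallel cultures flagged overt cytotoxicity.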
On to `CC(C)CCCCCCOC(=O)c1ccccc1C(=O)OCCCCCCC(C)C`, for which the result was inactive.

`CCC(=O)C(CC(C)N(C)C)(c1ccccc1)c1ccccc1` (stereo not given): the outcome was inactive.

For `CCCCCCCCc1ccc(O)cc1`, the AC50 is 31.5 µM (active).

For `NC(=O)O`, the result was inactive.

Regarding `Nc1ccc(-c2ccc(N)c(Cl)c2)cc1Cl`, the outcome was inactive.

Consider `CC1(C)Cc2cccc(O)c2O1`, for which the result was inactive.

With `CCOP(=S)(OCC)SCSP(=S)(OCC)OCC`, the result was inactive.

Regarding `O=Cc1cccc(Oc2ccccc2)c1`, the outcome was inactive.

Regarding `COc1cc(-c2ccc(N)c(OC)c2)ccc1N`, the result was inactive.

Consider `COP(=S)(OC)Oc1ccc(S(=O)(=O)N(C)C)cc1`, for which the outcome was inactive.

In the case of `C(=NC1CCCCC1)=NC1CCCCC1`, the AC50 is 27.4 µM (active).

With `O=[N+]([O-])c1ccc(O)c([N+](=O)[O-])c1`, the outcome was inactive.

For `O=C1C2(Cl)C3(Cl)C4(Cl)C(Cl)(Cl)C5(Cl)C3(Cl)C1(Cl)C5(Cl)C24Cl` (stereo not given), the half-maximal activity concentration (AC50) was 7.66 µM (active).

With `CC(=O)C(Cl)C(=O)N(C)C` (stereo not given), the half-maximal activity concentration (AC50) is 15.5 µM (active).

Read-out in the next assay: E-selectin (Homo sapiens) (UniProt P16581)
As to the kind of experiment: BSK_LPS_Eselectin: BioMAP Diversity Plus: LPS Assay for Eselectin Biomarker Activity (AID 2283077). Conditions: primary human HUVEC with PBMC; actives raise or lower the signal. The gist of the method: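 Human umbilical vein endothelial cells co-cultured with PBMC under LPS stimulation; cell-surface E-selectin measured by ELISA 24 h after dosing. Change in either direction versus DMSO, with SRB total-protein staining in parallel cultures for cytotoxicity.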
For the compound `O=C(O)CCC(F)(C(F)(F)F)C(F)(F)F`, the result was inactive.

As to `CC(C)CCCCCCOC(=O)c1ccccc1C(=O)OCCCCCCC(C)C`, the outcome was inactive.

In the case of `Oc1c(I)cc(I)cc1I`, the half-maximal activity concentration (AC50) is 27.6 µM (active).

On to `O=C(O)C(F)(F)C(F)(F)C(F)(F)C(F)(F)C(F)(F)C(F)(F)C(F)(F)C(F)(F)C(F)(F)C(F)(F)F`, for which the result was inactive.

In the case of `CCC(=O)C(CC(C)N(C)C)(c1ccccc1)c1ccccc1` (stereo not given), the result was inactive.

For `CCCCCCCCc1ccc(O)cc1`, the AC50 was 37.8 µM (active).

`NC(=O)O`: the outcome was inactive.

Regarding `Nc1ccc(-c2ccc(N)c(Cl)c2)cc1Cl`, the outcome was inactive.

`CC1(C)Cc2cccc(O)c2O1`: the outcome was inactive.

Consider `C=C(C)C(=O)[O][Sn]([CH2]CCC)([CH2]CCC)[CH2]CCC`, for which the half-maximal activity concentration (AC50) is 0.148 µM (active).

Take `CCCCCCCCC(=O)NCc1ccc(O)c(OC)c1`: the result was inactive.

In the case of `COC(=O)c1sccc1S(=O)(=O)NC(=O)Nc1nc(C)nc(OC)n1`, the outcome was inactive.

As to `O=c1[nH]c(=O)[nH]c(=O)[nH]1`, the outcome was inactive.

For `CCOP(=S)(OCC)SCSP(=S)(OCC)OCC`, the outcome was inactive.

For the compound `O=Cc1cccc(Oc2ccccc2)c1`, the result was inactive.

On to `COc1cc(-c2ccc(N)c(OC)c2)ccc1N`, for which the result was inactive.

With `COP(=S)(OC)Oc1ccc(S(=O)(=O)N(C)C)cc1`, the result was inactive.

In the case of `C(=NC1CCCCC1)=NC1CCCCC1`, the concentration at half-maximal activity (AC50) was 34.9 µM (active).

Consider `O=[N+]([O-])c1ccc(O)c([N+](=O)[O-])c1`, for which the outcome was inactive.

As for `CCC(C)(C)c1ccc(O)c(C(C)(C)CC)c1`, the AC50 is 27 µM (active).

For the compound `O=C(O)C(Cl)(Cl)Cl`, the outcome was inactive.

`Oc1cccc2cccnc12`: the result was inactive.

On to `Cn1sc(Cl)cc1=O`, for which the AC50 was 35.4 µM (active).

In the case of `ClCC(Cl)CCl`, the outcome was inactive.

In the case of `OCc1ccco1`, the result was inactive.

For the compound `O=C(OC1CCCCC1)c1ccccc1C(=O)OC1CCCCC1`, the AC50 is 20.9 µM (active).

Turning to `O=S(=O)(c1ccc(Cl)cc1)c1ccc(Cl)cc1`, the outcome was inactive.

Turning to `COC[C@H](C)N(C(=O)CCl)c1c(C)csc1C`, the result was inactive.

Regarding `CN(C)N=O`, the result was inactive.

As to `O=C1C2(Cl)C3(Cl)C4(Cl)C(Cl)(Cl)C5(Cl)C3(Cl)C1(Cl)C5(Cl)C24Cl` (stereo not given), the AC50 was 11.1 µM (active).

`COP(=S)(OC)Oc1ccc(Sc2ccc(OP(=S)(OC)OC)cc2)cc1`: the outcome was inactive.

With `CC(=O)C(Cl)C(=O)N(C)C` (stereo not given), the AC50 is 15.4 µM (active).

Regarding `CCN1CCC2(CC1)COc1cc3c(cc12)N(C(=O)c1ccc(-c2ccc(-c4nnc(C)o4)cc2C)cc1)CC3`, the half-maximal activity concentration (AC50) was 29.3 µM (active).

The term AC50 denotes the midpoint of the concentration-response curve, whichever way the signal moves.
